{
  "source": "PubChem BioAssay AID1004",
  "about": "(SRMLSC, 2008)",
  "note": "Calls of active or inactive are those of the source.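 The calls were made as follows: active = viability at 10 µM of 29.74% or lower, 3 SD below the compound median; inactive = the rest.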",
  "data": [
    {"experiment": "viability of HCT116 lacking mutant beta-catenin – cell-based, DP diverse set, validation, pilot screen (AID 1004)", "settings": "HCT116 (mutant beta-catenin deleted) viability, CellTiter-Glo, 60 h; at 10 µM; active compounds read low", "values": [
      {"smiles": "COc1cc([C@@H]2c3cc4c(cc3[C@H](O)[C@H]3COC(=O)[C@H]23)OCO4)cc(OC)c1OC", "viability": "37.4% (inactive)"},
      {"smiles": "CSc1ccc(/C=C2/C(C)=C(CC(=O)O)c3cc(F)ccc32)cc1", "viability": "96% (inactive)"},
      {"smiles": "O=c1c(-c2ccc(O)cc2)coc2cc(O)ccc12", "viability": "91% (inactive)"},
      {"smiles": "CC(C)CC(=O)N[C@H](C(=O)N[C@H](C(=O)N[C@@H](CC(C)C)[C@@H](O)CC(=O)N[C@@H](C)C(=O)N[C@@H](CC(C)C)[C@@H](O)CC(=O)O)C(C)C)C(C)C", "viability": "100% (inactive)"},
      {"smiles": "COc1c(C)c2c(c(O)c1C/C=C(\\C)CCC(=O)O)C(=O)OC2", "viability": "49.1% (inactive)"},
      {"smiles": "CC(C)NCC(O)COc1cccc2ccccc12", "note": "(stereo not given)", "viability": "94.6% (inactive)"},
      {"smiles": "CC(C)=CCC/C(C)=C/COc1ccc2ccc(=O)oc2c1", "viability": "96.8% (inactive)"},
      {"smiles": "CO/N=C(\\C(=O)N[C@@H]1C(=O)N2C(C(=O)O)=C(COC(C)=O)CS[C@H]12)c1csc(N)n1", "viability": "96.4% (inactive)"},
      {"smiles": "CNCCC(Oc1ccc(C(F)(F)F)cc1)c1ccccc1", "note": "(stereo not given)", "viability": "94.1% (inactive)"},
      {"smiles": "[O][C@H]1[C@@H](O)[C@@H](CO)O[C@@H](O[C@@H]2[C@@H]3OC[C@H]2O[C@H](O[C@@H]2[C@@H](O)[C@H](C[C@@H]4[C@@H]5OC[C@H]4O[CH][C@@H]5O)O[C@H](CO)[C@@H]2OS(=O)(=O)O)[C@@H]3OS(=O)(=O)O)[C@@H]1O", "viability": "96.4% (inactive)"},
      {"smiles": "COc1cc(-c2ccc(=O)[nH]n2)ccc1OC(F)F", "viability": "105% (inactive)"},
      {"smiles": "CC1(COc2ccc(CC3SC(=O)NC3=O)cc2)CCCCC1", "note": "(stereo not given)", "viability": "97% (inactive)"},
      {"smiles": "COC(=O)Nc1nc2ccc(C(=O)c3cccs3)cc2[nH]1", "viability": "38.8% (inactive)"},
      {"smiles": "CC1(C)OC2CC(=O)OCC23C1CC(=O)C1(C)C3CC[C@@]2(C)[C@H](c3ccoc3)OC(=O)C3OC312", "note": "(stereo not given in full)", "viability": "93% (inactive)"},
      {"smiles": "C/C=C1/C2C=C(C)CC1(N)c1ccc(=O)[nH]c1C2", "note": "(stereo not given)", "viability": "106% (inactive)"},
      {"smiles": "O=C(c1ccc(F)cc1)C1CCN(CCn2c(=O)[nH]c3ccccc3c2=O)CC1", "viability": "104% (inactive)"},
      {"smiles": "COc1cccc2c1C(=O)c1c(O)c3c(c(O)c1C2=O)C[C@@](O)(C(=O)CO)C[C@@H]3OC1C[C@@H](N)[C@H](O)[C@H](C)O1", "note": "(stereo not given in full)", "viability": "27.4% (active)"},
      {"smiles": "CC1=C(/C=C/C(C)=C/C=C/C(C)=C/C=C/C=C(C)/C=C/C=C(C)/C=C/C(=O)[C@]2(C)C[C@@H](O)CC2(C)C)C(C)(C)C[C@H](O)C1", "viability": "95.5% (inactive)"},
      {"smiles": "C=C1C(=O)[C@]23[C@H](O)[C@H]1CC[C@H]2[C@@]12COC3(O)[C@H](O)[C@@H]1C(C)(C)CC[C@@H]2O", "viability": "88% (inactive)"},
      {"smiles": "C=C(C)[C@H]1CC=C(CO)CC1", "viability": "99.5% (inactive)"},
      {"smiles": "Nc1c(N=Nc2ccc(-c3ccc(N=Nc4cc(S(=O)(=O)O)c5ccccc5c4N)cc3)cc2)cc(S(=O)(=O)O)c2ccccc12", "viability": "83% (inactive)"},
      {"smiles": "COc1ccc2nc(S(=O)Cc3ncc(C)c(OC)c3C)[nH]c2c1", "note": "(stereo not given)", "viability": "96.8% (inactive)"},
      {"smiles": "CC(=O)[C@H]1[C@H](C#N)CC2C3CC=C4C[C@@H](O)CCC4(C)C3CCC21C", "note": "(stereo not given in full)", "viability": "98.1% (inactive)"},
      {"smiles": "CC[n+]1c(-c2ccccc2)c2cc(N)ccc2c2ccc(N)cc21", "viability": "51.3% (inactive)"},
      {"smiles": "C=C(CCC12O[C@H](C(=O)O)[C@@](O)(C(=O)O)[C@](C(=O)O)(O1)[C@H](OC(=O)/C=C/[C@@H](C)C[C@@H](C)CC)[C@H]2O)[C@@H](OC(C)=O)[C@H](C)Cc1ccccc1", "viability": "100% (inactive)"},
      {"smiles": "O=c1[nH]cc(F)c(=O)[nH]1", "viability": "58.1% (inactive)"},
      {"smiles": "O=c1c(O)c(-c2ccc(O)c(O)c2)oc2cc(O)cc(O)c12", "viability": "93% (inactive)"},
      {"smiles": "C/C(=C\\CNc1ncnc2c1ncn2[C@@H]1O[C@H](CO)[C@@H](O)[C@H]1O)CO", "viability": "102% (inactive)"},
      {"smiles": "NS(=O)(=O)c1cc(C(=O)O)c(NCc2ccco2)cc1Cl", "viability": "96.3% (inactive)"},
      {"smiles": "C=CC1(C)CC(=O)C2(O)C(C)(O1)C(OC(C)=O)C(O)C1C(C)(C)CCC(O)C12C", "note": "(stereo not given)", "viability": "86% (inactive)"}
    ]}
  ]
}
